For 23 compounds, inhibition % (higher = more inhibition) results are on record in PubChem BioAssay AID651551 (Sanford-Burnham Center for Chemical Genomics, 2012).

A short description of this assay: GAPDH versus PEG-3 reporter suppression – cell-based, luminescence, counter-screen for PEG-3 promoter inhibitor project, SAR follow-up (AID 651551). To be noted: HeLa PEG-Prom / GAPDH luciferase reporter, 6 or 24 h, run 1, 6 h; at 99 µM (top of the series).

`CCCn1nc(C(=O)Nc2nc(-c3ccncc3)cs2)c2ccccc2c1=O` displayed an inhibition % (higher = more inhibition) of 44.4%.

Turning to `COc1ccc(-n2nc(C(=O)NCC(=O)Nc3cccc(OC)c3)c3ccccc3c2=O)cc1`, the inhibition % (higher = more inhibition) came to 31.1%.

`COc1ccc(-n2nc(C(=O)NCC(=O)Nc3cc(OC)c(OC)c(OC)c3)c3ccccc3c2=O)cc1OC` showed an inhibition % (higher = more inhibition) of 29.5%.

The compound `O=C(Nc1nccs1)c1nn(-c2ccccc2)c(=O)c2ccccc12` yielded an inhibition % (higher = more inhibition) of 28%.

In the case of `CCCn1nc(C(=O)Nc2nc3ccccc3s2)c2ccccc2c1=O`, the inhibition % (higher = more inhibition) is 42.8%.

In turn, `Cc1nc(NC(=O)c2ccccc2)sc1-c1csc(Nc2ccccc2Cl)n1` displayed an inhibition % (higher = more inhibition) of 32%.

As for `Cc1cc(NC(=O)c2cccc(C)c2C)n(-c2nc3ccccc3[nH]2)n1`, the inhibition % (higher = more inhibition) stood at 13.7%.

`COc1ccccc1Nc1nc(-c2sc(NC(=O)c3ccco3)nc2C)cs1`: the inhibition % (higher = more inhibition) turned out to be 51%.

Turning to `CCn1nc(C(=O)Nc2nc(-c3ccccn3)cs2)c2ccccc2c1=O`, the inhibition % (higher = more inhibition) stood at 38.3%.

The compound `COCCCNC(=O)c1ccc(Cn2c(=O)c3ccccc3n(Cc3ccccc3C#N)c2=O)cc1` showed an inhibition % (higher = more inhibition) of 25.3%.

Regarding `COc1ccc(-n2nc(C(=O)NCC(=O)Nc3ccc(OC)c(OC)c3)c3ccccc3c2=O)cc1`, the inhibition % (higher = more inhibition) worked out at 69.4%.

`Cc1cc(NC(=O)c2ccccc2)n(-c2nc3ccccc3n2C)n1` gave an inhibition % (higher = more inhibition) of 28.6%.

`Cc1ccc(Cl)cc1Nc1nc(-c2sc(NC(=O)c3ccco3)nc2C)cs1` had an inhibition % (higher = more inhibition) of 35.5%.

For the compound `CCn1cc(C(=O)NCc2ccco2)c(=O)c2cc(S(=O)(=O)N3CCCC3)ccc21`, the inhibition % (higher = more inhibition) stood at 37.8%.

`Cc1nc(NC(=O)c2ccccc2)sc1-c1csc(Nc2cccc(Cl)c2C)n1` registered an inhibition % (higher = more inhibition) of 27%.

As for `Cc1cc(NC(=O)c2ccccc2)n(-c2nc3ccccc3[nH]2)n1`, the inhibition % (higher = more inhibition) is 21.2%.

On to `COc1ccc(Cl)cc1Nc1nc(-c2sc(NC(=O)c3ccccc3)nc2C)cs1`, for which the inhibition % (higher = more inhibition) worked out at 44.4%.

As for `Cc1cc(NC(=O)c2ccccc2C)n(-c2nc3ccccc3[nH]2)n1`, the inhibition % (higher = more inhibition) came out at 44.4%.

The compound `Cc1nc(NC(=O)c2ccccc2)sc1-c1csc(Nc2ccccc2)n1` gave an inhibition % (higher = more inhibition) of 81.9%.

Take `O=C(Nc1nc2ccccc2s1)c1nn(-c2ccccc2)c(=O)c2ccccc12`: the inhibition % (higher = more inhibition) came to 27%.

As to `Cc1cc(NC(=O)c2ccccc2C(F)(F)F)n(-c2nc3ccccc3[nH]2)n1`, the inhibition % (higher = more inhibition) amounted to 89.3%.

As for `CCCn1nc(C(=O)Nc2nc(-c3ccccn3)cs2)c2ccccc2c1=O`, the inhibition % (higher = more inhibition) amounted to 81.9%.

In turn, `O=C(Nc1nc(-c2ccccc2)cs1)c1nn(-c2ccccc2)c(=O)c2ccccc12` yielded an inhibition % (higher = more inhibition) of 32.8%.
